Experimental data published in PubChem BioAssay (NCI).
About 79,000 compounds went through this panel and 15% of them were active in at least one assay; those are over-represented in the sample as a whole. A number with no mark means an inactive call. Calls of active or inactive are those of the source. Cut-off read from the data, not from the text of the source: active = growth inhibition above about 70%; inactive = the rest.

Key:
[1] = NCI Yeast Anticancer Drug Screen. Data for the rad50 strain (AID 155);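 note: 0% = growth of vehicle-only cultures of the same strain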; details: S. cerevisiae rad50 strain growth inhibition; at 50.0 µM; active compounds read high
Summary of the method: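 Growth of the mutant yeast was measured after compound exposure and referenced to vehicle-treated cultures.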

[2] = NCI Yeast Anticancer Drug Screen. Data for the mec2-1 strain (AID 157); details: S. cerevisiae mec2-1 strain, at 50.0 µM, active compounds read high
Summary of the method: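 Compounds were applied to mec2-1 yeast cells. Their growth was then compared with that of vehicle-treated cultures to give growth inhibition.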

[3] = NCI Yeast Anticancer Drug Screen. Data for the sgs1 mgt1 strain (AID 161);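 note: 0% = growth of cultures given vehicle only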; details: S. cerevisiae sgs1 mgt1 strain, at 50.0 µM, active compounds read high
Summary of the method: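 Growth of a repair-deficient yeast mutant was monitored after compound treatment and expressed as inhibition relative to vehicle-treated cultures.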

[4] = NCI Yeast Anticancer Drug Screen. Data for the cln2 rad14 strain (AID 165);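 note: 0% = growth equal to vehicle treated cultures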; details: S. cerevisiae cln2 rad14 strain, at 50.0 µM, active compounds read high
Summary of the method: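 Strain: cln2 rad14 yeast, altered in cell cycle control and DNA damage repair. Read-out: growth inhibition vs vehicle.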

[5] = NCI Yeast Anticancer Drug Screen. Data for the bub3 strain (AID 167); details: S. cerevisiae bub3 mutant strain, at 50.0 µM, active compounds read high
Summary of the method: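 Whole-cell yeast assay. The mutant strain was incubated with compounds, and growth inhibition was determined by comparison with vehicle-treated cells.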

[6] = NCI Yeast Anticancer Drug Screen. Data for the mlh1 rad18 strain (AID 175); details: S. cerevisiae mlh1 rad18 strain growth inhibition; at 50.0 µM; active compounds read high
Summary of the method: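 A repair-deficient yeast strain is exposed to test compound, and growth is scored relative to vehicle-treated controls.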

Structure (SMILES)	growth inhibition [1]	growth inhibition [2]	growth inhibition [3]	growth inhibition [4]	growth inhibition [5]	growth inhibition [6]
O=c1ccc(=O)[nH][nH]1.[Zn+2]	-18.2%	5.1%	-4.8%	-7.2%	-4%	-22.1%
C/C=C/C(=O)[O-].C/C=C/C(=O)[O-].N.N.N.N.[Co+3].[O-][Cl+3]([O-])([O-])[O-]	0.2%	-2.7%	-7.2%	25.1%	7.3%	-3.5%
CCCC(=O)[O-].CCCC(=O)[O-].NCCN.NCCN.[Co+3].[O-][Cl+3]([O-])([O-])[O-]	-18.5%	19.1%	-5.1%	23%	-0.45%	-1.75%
CCCCCCCCCCP(=O)(O)O	-4.9%	-27.4%	-13.3%	-30.3%	-1.6%	-2.85%
CCCOC(=O)CCl	15.4%	15.2%	30.1%	5.25%	5.15%	20.3%
c1ccc2c(c1)sc1ccccc12	15.5%	-13.7%	16.9%	-29.4%	-8.6%	15.2%
CC1(C)N=C(N)N=C(N)N1c1ccc(CCC(=O)Nc2cccc(S(=O)(=O)F)c2)c(Cl)c1	57.7%	82.4% (active)	68%	-3.05%	-31.9%	8.05%
Clc1ccc(-c2ccccc2)cc1Cl	12.9%	-12.5%	-8.85%	-0.8%	14.6%	1.9%
Nc1ccc(CCC(=O)Nc2ccc(S(=O)(=O)F)cc2)c(Cl)c1	82.9% (active)	84% (active)	85.3% (active)	92% (active)	92% (active)	96.5% (active)
CC(=O)Nc1cccc([As+](C)(C)C)c1	14.3%	9.75%	-2.8%	-22.2%	-3.35%	16.9%
CCNC1=C(N2CC2)C(=O)C(NCC)=C(N2CC2)C1=O	30.5%	15.7%	29.4%	8.1%	13.3%	18.7%
Cc1nnc(NC2=NCCO2)s1	-4.2%	-5.5%	-1.6%	-28.1%	-14.2%	-4%
COc1ccc2c3c1OC1C(O)C=CC4C(C2)N(N=O)CCC341 (stereo not given)	-3.2%	9.6%	-4.2%	11.5%	5.25%	21.7%
O=C(CCSCCC(=O)N/N=C/c1ccc(N(CCCl)CCCl)cc1)N/N=C\c1ccc(N(CCCl)CCCl)cc1	7%	3.85%	9.35%	-6.4%	-9.45%	16.6%
Oc1ccccc1C=NC1CCCCC1N=Cc1ccccc1O.[Ni] (stereo not given)	18.7%	4.05%	7.9%	-8.6%	-0.55%	-10.4%
NC(=O)C(Cl)c1ccccc1 (stereo not given)	-17.2%	-25.9%	-24.8%	-23.6%	-23.9%	-9.15%
CC(C)C(C)(O)C#N (stereo not given)	2.2%	-2.1%	2.6%	-23.4%	2.9%	17.9%
CC(=O)C(CN1CCCCC1)C(c1ccccc1)c1c(O)c2ccccc2oc1=O (stereo not given)	6.8%	-9%	9.25%	26.2%	33%	9.55%
FC(F)(F)c1cccc(NC2=NCCS2)c1	-22.2%	-46.1%	0%	-5.6%	17.9%	-42.8%
O=C(CC(=O)C(F)(F)F)c1cccs1	-6.15%	-11.6%	1.1%	12.3%	11.9%	-13.1%
